# Screening data deposited in PubChem BioAssay by National Center for Advancing Translational Sciences (NCATS).
# Most compounds without a hit are left out; they make up all but 4.4% or so of the library.
# D1 potentiator: Potentiators of Human D1 Dopamine Receptor: qHTS. potentiation, % at 10 µM. AID 504651, 2011. HEK293 TREx D1 cells, calcium flux, dopamine EC20 potentiation. D(1A) dopamine receptor (Homo sapiens), P21728. 0.036% of 360,000 active; in the data active means potentiation above about 30%; further: 0% is about no effect
# Target sequence (P21728 whole entry, looked up): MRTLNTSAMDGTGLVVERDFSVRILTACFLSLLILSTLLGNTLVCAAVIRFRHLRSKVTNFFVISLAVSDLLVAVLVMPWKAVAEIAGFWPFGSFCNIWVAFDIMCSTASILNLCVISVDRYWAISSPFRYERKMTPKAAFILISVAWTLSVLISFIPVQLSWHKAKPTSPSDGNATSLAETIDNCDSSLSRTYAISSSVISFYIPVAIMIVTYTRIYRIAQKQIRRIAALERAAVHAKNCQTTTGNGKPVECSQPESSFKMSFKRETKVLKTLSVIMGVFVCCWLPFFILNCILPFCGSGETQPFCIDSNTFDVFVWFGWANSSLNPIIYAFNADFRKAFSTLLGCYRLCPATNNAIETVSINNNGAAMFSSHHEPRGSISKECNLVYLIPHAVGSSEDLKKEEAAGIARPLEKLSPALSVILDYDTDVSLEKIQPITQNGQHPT
# TRHR ag: qHTS for Small Molecule Agonists and Allosteric Enhancers of Human TRH Receptor: Primary Screen for Agonists; TRHR cells, calcium flux fluo-8, FDSS agonist mode; activation, % at 2 µM; 0.18% of 360,000 active; AID 493084, 2011; further: 0% is about no effect
#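 Agonist-mode FDSS calcium read (Ex 480/Em 530, 1 s cycles) in 1536-well TRHR cells with fluo-8 dye, after 10-cycle baseline and 23 nL compound addition; TRH at EC20 (10 nM final) added afterwards for the enhancer phase.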
# TRHR enhancer: qHTS for Small Molecule Agonists and Allosteric Enhancers of Human TRH Receptor: Primary Screen for Enhancers; 0.66% of 360,000 active; enhancement, % at 2 µM; TRHR cells, fluo-8 calcium fluorescence, EC20 TRH enhancement; Thyrotropin-releasing hormone receptor (Homo sapiens), P34981; in the data active means enhancement above about 30%; further: 0% is about no effect
#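 TRHR-expressing cells loaded with fluo-8 calcium dye were read kinetically (ex 480/em 530) during compound addition, then stimulated with an EC20 of TRH (10 nM final). Enhancement of the Gq-mediated intracellular calcium response was scored.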
# USP1-UAF1 inh: Inhibitors of USP1/UAF1: Primary Screen. 0.23% of 390,000 active. Ubiquitin carboxyl-terminal hydrolase 1 (Homo sapiens), O94782. recombinant USP1/UAF1, Ub-Rhodamine cleavage fluorescence. Potency, µM (series often up to 57.1 µM), without a hit: at the highest dose activity change, negative = inhibition, usual class: inhibitors; active means well fitted inhibition curve with a large enough effect; inconclusive means small, poorly fitted or top-dose-only effect; inactive means no such curve, though single readings can be large or run the other way; further: potency means the concentration at half of the fitted maximal effect; on the % scale 0 is the no-effect control and ±100 the full control effect; nearly all actives have a fitted effect of over 60% in size
#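 Step one: compound is pinned into 1nM USP1/UAF1 in HEPES pH 7.8 buffer with TCEP. Step two: 15 min room-temperature incubation. Step three: Ub-Rho (150nM final) starts cleavage, tracked by fluorescence over six one-minute reads.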
# D1 antag: Antagonist of Human D 1 Dopamine Receptor: qHTS. D(1A) dopamine receptor (Homo sapiens), P21728. HEK293 TREx D1 cells, calcium flux, dopamine EC80; hits give low values. activity change, negative = inhibition, % at 10 µM. 3.2% of 360,000 active. AID 504652, 2011; in the data active means activity change below about -30%; further: on the % scale 0 is the no-effect control and ±100 the full control effect
#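 Using tetracycline-induced force-coupled D1 Hek293 cells and a calcium dye, signals were followed for 180 s after compound, then for 180 s after EC80 dopamine, to detect inhibitors.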
# D1 agonist: Allosteric Agonists of the Human D1 Dopamine Receptor: qHTS; D(1A) dopamine receptor (Homo sapiens), P21728; HEK293 T-REx D1 cells, calcium flux, agonist mode; activation, % at 2 µM; 1% of 360,000 active; further: 0% is about no effect
#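 Tetracycline-induced HEK293 TREx D1 cells, force-coupled to calcium signalling, were dye-loaded with a no-wash calcium kit. Compound was pin-added after a 10 s baseline. Fluorescence was read kinetically at 1 cycle/s for 180 s, with calcium rises flagged as agonism.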
# * marks the source's active call; other numbers are inactive results; ? = inconclusive; . = no result given. Unless noted, no stated cut-off is given here; in the data, active means activation above about 30%; inactive means the rest.
SMILES,D1 potentiator,TRHR ag,TRHR enhancer,USP1-UAF1 inh,D1 antag,D1 agonist
CCCc1ccc(Oc2c(-c3ccc(O)c(C)c3O)n[nH]c2C)cc1,-4,3,2,-21%,8,35*
CC(C)C(=O)Nc1nnc(SCC(=O)Nc2ccc3c(c2)OCO3)s1,-6,0,2,-17%,-41*,12
CN(Cc1ccccc1)S(=O)(=O)c1ccc(OCC(=O)N2CCOCC2)cc1,-3,0,-5,-18%,-32*,8
O=C1Nc2ccccc2C(O)(C(=O)NC2CC2)N1c1ccc(Cl)c(Cl)c1 (configuration not stated),4,0,-2,-18%,8,0
CCN(CCCNC(=O)Cn1ncc2c(=O)oc3ccccc3c21)c1cccc(C)c1,-7,-1,-6,-4%,-37*,11
CCN(C(=O)c1ccccc1)c1ccc([N+](=O)[O-])cc1,1,-1,6,-3%,-4,1
Cc1nn(C2CCS(=O)(=O)C2)c2nc(C3CC3)cc(C(=O)Nc3cccc(C#N)c3)c12 (configuration not stated),-6,1,0,-25%,-36*,6
CCOC(=O)N1CCc2c(sc3c2c(=O)n(Cc2ccccc2)c(=O)n3Cc2cccc(Cl)c2)C1,-3,0,5,-13%,4,3
CCCCCCN1C=CC(=C/C=C(\C#N)C(=O)OCC)C=C1,-5,165*,31*,68%,-7,178*
CC(=O)CC1(O)C(=O)N(Cc2ccccc2)c2ccccc21 (configuration not stated),-13,0,-21,-25%,-85*,2
CC(=O)c1c(C)[nH]c(C(=O)Nc2cc(F)ccc2C)c1C,-4,-1,0,-16%,15,1
Cn1c(=O)[nH]c(=O)c2c1nc(SCC(O)CO)n2Cc1ccccc1Cl (configuration not stated),-3,0,5,7%,-64*,1
CCOc1ccc(C2=Nn3c(nnc3-c3ccco3)SC2)cc1,-4,0,1,-26%,-31*,1
CC(=O)Nc1ccc(N=Cc2c(O)c(C(=O)Nc3ccccc3)cc3ccccc23)cc1,4,109*,-1,-6%,-20,186*
O=C(NCCC1=CCCCC1)c1ccc2c(c1)N(Cc1cccc(Cl)c1)C(=O)c1ccccc1S2=O (configuration not stated),-7,0,0,-11%,1,5
O=C(NCCc1ccccc1Cl)c1ccc2c(c1)nc1n2CCCCC1,2,-1,5,?,-6,-1
Cc1cc(N2CCN(c3cccc(C(F)(F)F)c3)CC2)n2nc(-c3ccccc3C)nc2n1,2,-1,5,-25%,10,5
COc1ccc(-c2[nH]c(-c3ccc(F)cc3)nc2SCC(=O)Nc2ccc(OC)c(OC)c2)cc1,0,0,-1,-13%,7,0
CC(OC(=O)Cc1c[nH]c2ccccc12)C(=O)NC1CCCCC1C (configuration not stated),-4,2,-2,-5%,-31*,4
CCOC(=O)c1nn2c(C(F)(F)F)cc(-c3ccc(C)cc3)nc2c1Cl,1,0,1,-2%,-5,-1
COc1cc(CCC(=O)OCC(=O)Nc2ccccc2C#N)cc(OC)c1OC,1,0,34*,4%,6,11
COc1ccccc1NC(=O)C1=C(C)Nc2nc(SC)nn2C1c1ccccc1Cl (configuration not stated),-4,-1,-1,?,-8,1
CCOC(=O)CC(NS(=O)(=O)c1cc(-c2cc(C)no2)ccc1C)c1ccc(C)cc1 (configuration not stated),-2,0,3,-21%,-3,7
CCn1cc(C(=O)N2CCN(c3ccccc3)CC2)c(=O)c2cc(S(=O)(=O)N(C)C3CCCCC3)ccc21,-1,-1,-3,-28%,-19,1
Cc1ccc(Nc2cc(C)c3ccc(O)cc3n2)cc1C,-19,1,10,-16%,3,33*
SMILES,D1 potentiator,TRHR ag,TRHR enhancer,USP1-UAF1 inh,D1 antag,D1 agonist
O=C(Cn1cc(C(=O)C2CC2)c2ccccc21)Nc1ccc(Br)cc1,-4,3,4,21%,11,23
COc1ccc(NC(=O)c2oc3ccccc3c2NC(=O)C2CCCCC2)c(OC)c1,1,1,29,-14%,-2,2
COc1ccc(-c2csc3ncnc(N4CCN(c5ccccc5O)CC4)c23)cc1,-15,5,4,2%,-20,44*
Cc1cc(Br)cc(C)c1OCC(=O)Nc1ccc(S(=O)(=O)Nc2ncccn2)cc1,-2,-1,5,17%,-5,-1
COc1cccc(CNC(=O)c2ccc(-c3nc(CS(=O)c4ccccc4)c(C)o3)cc2)c1 (configuration not stated),0,0,-4,-17%,-6,1
N=c1n(CC(=O)c2ccc(Br)s2)c2ccccc2n1Cc1ccccc1,-3,3,-5,-15%,-20,49*
CN(C1CCCCC1)S(=O)(=O)c1ccc2c(c1)c(=O)c(C(=O)NCCc1ccc(Cl)cc1)cn2C,4,0,-2,-19%,3,3
COc1cc(C2c3c(-c4cc(C)ccc4O)n[nH]c3C(=O)N2CCCO)ccc1OCCC(C)C (configuration not stated),3,0,8,-31%,28,6
COc1ccccc1NC(=O)NNC(=O)c1cc2ccccc2cc1O,-11,2,0,-25%,-34*,17
CC1CC(=O)Nc2ccccc2S1(=O)=O (configuration not stated),-1,1,5,-23%,-32*,2
O=C1CC(NCc2ccc3c(c2)OCO3)C(=O)N1CCc1ccccc1 (configuration not stated),-2,1,-2,-7%,-11,18
O=C(C1CCCN(S(=O)(=O)c2ccc(Br)s2)C1)N1CCN(c2ccccc2F)CC1 (configuration not stated),1,-1,10,-12%,-8,2
COc1ccc(C(=O)NNC(=S)NC(=O)c2ccc(F)cc2)cc1Br,.,.,.,-25%,.,.
O=C(Nc1ccc(F)cc1F)N1CCN(c2ccc(Cl)c(Cl)c2)CC1,-3,1,-3,-5%,-32*,28
Cc1ccc(C)c(NC(=O)c2cc(S(=O)(=O)N3CCCCC3)ccc2N2CCOCC2)c1,-11,1,-10,1%,0,4
NC(=O)C1CCN(S(=O)(=O)c2ccccc2[N+](=O)[O-])CC1,1,0,2,-9%,3,1
O=C(NN=C1CCCCC1)NC1CCCCC1,2,0,1,-4%,-85*,0
CCC1CN(C(=O)Nc2cccc(OC)c2)c2ccccc2O1 (configuration not stated),-3,0,-1,-26%,-9,20
